Measurements from ChEMBL document CHEMBL4513216, “Probing the Open Global Health Chemical Diversity Library for Multistage-Active Starting Points for Next-Generation Antimalarials” (ACS Infect Dis, 2020).
Among all 69,000 compounds or so, about 8,600 (12%) showed an effect of 50% or more. The sample holds strong results, similar compounds and a random draw of the others, so the mix is not that of the screen.

These compounds were tested on Plasmodium berghei (assay: Screen against P. berghei liver stage (PbLuc), transformed with Luciferase, at 10uM). Conditions: tested at 10 uM.
Type: functional, HepG2

Compound | INHIBITION [%]
CC(C)c1cc(N2CCN(c3ccc(O)cc3)CC2)n2nccc2n1 | 26.8
Cc1ccc(CN2C[C@H](OCC3CCOCC3)[C@H]3COC[C@H]32)o1 | -59.9
O=C(Cc1cn2ccsc2n1)N(Cc1ccco1)CC1CCCO1 (configuration not stated) | 7.21
NC(=O)CN(C(=O)Cc1cccc(C(F)(F)F)c1)C1CCCC1 | -23.1
CCc1ccc(S(=O)(=O)Nc2ccc(F)cc2C(=O)O)s1 | 5.605
O=C(c1cnccn1)N1CCN2C[C@H](Oc3cccc(F)c3)C[C@H]2C1 | 47.5
Cc1noc(C)c1CN1CC2(CCCCN2c2cncnc2)CC1=O (configuration not stated) | 65.9
COCCn1cc(NC(=O)NC(C)CCc2ccccc2)ccc1=O (configuration not stated) | 28.7
COc1ccc(C2CCCN2C(=O)c2ccnc(NC3CC3)c2)cc1 (configuration not stated) | -59.3
O=C(O)c1cnc(N2CCC(c3nccn3CC3CC3)CC2)c(Cl)c1 | 25.9
CCCC1(CO)CCCN(Cc2ncccn2)C1 (configuration not stated) | -36.5
COCc1ccc(CN[C@H]2C[C@@H](Cc3cc(CCO)on3)C2(C)C)o1 | 30.5
CN(CCC#N)C(=O)CN1CCCC1c1cccs1 (configuration not stated) | -85
O=C([C@H]1C[C@H]2OCC[C@H]2N(Cc2ccccc2F)C1)N1CCCCO1 | 59
c1ccc(CN2CCOCC3(CCN(C4CCOCC4)C3)C2)cc1 (configuration not stated) | 50
Cc1nn(C)c(C)c1-c1cnc(C2CCCN(S(C)(=O)=O)C2)cn1 (configuration not stated) | -6.92

Compound | INHIBITION [%]
O=C1COc2cc(C(=O)NCc3ccc(Cl)s3)ccc2N1 | 16.8
OCCNc1nccc(-c2c[nH]nc2-c2ccco2)n1 | -43.4
CN1CC2(CCC(C(=O)N3CCOCC3)CC2)Oc2ccccc2C1=O (configuration not stated) | -3.58
CN(CCc1nc2cc(Cl)ccc2[nH]1)C(=O)c1ncn[nH]1 | 16.5
O=C1OCCCN1Cc1nc(-c2ccncc2)no1 | 36.5
CC(=O)N1CCN(C2CCc3ccccc32)CC1 (configuration not stated) | 64.7
Cn1cc(CN2CCC[C@]3(C[C@@H](Oc4ccccn4)CO3)C2)cn1 | 15.6
Cc1cc(CC2COc3ccccc3C2)cnc1N (configuration not stated) | 75.1
COCCN1C(=O)[C@@H]2CC[C@H]1CN(S(=O)(=O)c1ccc(C#N)cc1)C2 | 39.1
NC(=O)C1CCCN1Cc1cccc(NC(=O)c2ccc(Cl)cc2F)c1 (configuration not stated) | 44
CCc1noc(CN(CC)C(=O)CC2C(=O)NCCN2CC(C)(C)C)n1 (configuration not stated) | 13.7
Cc1ccc(C(=O)N2CCC3(CCN(C(=O)c4cccnc4)C3)CC2)o1 | 34.7
O=C(NC1CCCC1)C1Cc2nc(-c3ccsc3)sc2N1CC1CC1 (configuration not stated) | -2.35
Cc1noc(C)c1C(=O)N1Cc2ncn(C)c2C(COCC2CC2)C1 (configuration not stated) | 58.4
COC[C@]12COC[C@H]1CN(Cc1ccc3c(c1)OCO3)C2 | 35.8
c1csc(CN2CCC3(COCCN(CC4CC4)C3)C2)n1 (configuration not stated) | -23.3
